HSP90 refold inh: HSP90 inhibitors, primary screen, cell lysate, luminescence. Rabbit reticulocyte lysate, luciferase refolding luminescence, 3 h. 290,000 compounds, 0.91% hits. inhibition, % at 5.6 µM. Heat shock protein HSP 90 (rabbit reticulocyte lysate; luciferase refolding);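 active means inhibition above the screen-wide mean plus 3 SD, computed separately per campaign, cut at about 16% in these data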;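 further: 0% = DMSO wells and 100% = 60 µM geldanamycin wells; inhibitors lower the luminescence because luciferase stays unfolded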
TROY NFkB inh: inhibitors of TROY-driven NF-kB signaling, primary screen, Q293 LMP1-TROYcd cells, NF-kB luciferase, uHTS. Q293 LMP1-TROYcd NF-kB luciferase reporter, 4 h. inhibition, % at 10 µM. 360,000 compounds, 0.98% hits;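 active means compounds whose plate-normalised and pattern-corrected inhibition of the luciferase reporter signal at the single screening dose is 50% or more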
PPC-1+TRAIL kill: compounds killing PPC-1 cancer cells with TRAIL present, primary screen, TRAIL potentiator project, ATPLite luminescence, uHTS; PPC-1 cells + TRAIL, ATPLite viability luminescence; cell killing (% activity), % at 4 µM or 5 µM; 220,000 compounds, 0.41% hits;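 active means cell killing above 50% in the first pass at 4 µM, then a duplicate retest at 5 µM averaging 50% or more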;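 further: plate controls were cells with TRAIL plus DMSO for no effect and medium-only wells lacking cells for full effect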
Platelet DG rel: inhibitors of platelet dense granule secretion, primary screen, cell-based, MLPCN, human platelets | human platelet-rich plasma, SFLLRN dense granule ATP release, luminescence | inhibition, %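 (compounds screened at 7.5 µM in platelet-rich plasma)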 | 300,000 compounds, 0.22% hits;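 active means mean replicate score, as percent of positive control, at or above 50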
TWEAK-Fn14 inh: inhibitors of TWEAK-Fn14 signaling, primary screen, luciferase reporter cells, uHTS | TWEAK-stimulated Fn14 reporter cells, luciferase luminescence, 8 h | inhibition, % at 10 µM | 360,000 compounds, 2% hits | AID 1159606, 2016; in the data active means inhibition above about 50%
C8 TRAIL sens: viability loss with TRAIL in NB7+C8 cells, primary screen, TRAIL sensitizer project, cell-based, ATPlite luminescence; inhibition (viability loss, TRAIL sensitization), % at 10 µM; 360,000 compounds, 1% hits; AID 624354, 2012;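 active means compounds causing at least 50% loss of cell viability in the single-dose screen, relative to plate controls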
Starred values were filed as active, the others as inactive; x = not tested or not shown. Hits are enriched below; roughly 3.5% of the tested compounds scored in any of these assays.

SMILES	HSP90 refold inh	TROY NFkB inh	PPC-1+TRAIL kill	Platelet DG rel	TWEAK-Fn14 inh	C8 TRAIL sens
COc1ccccc1N1CCN(Cc2ccc(O)c3ncccc23)CC1	4	2	31	11	8	65*
Cc1cccc(OCC(=O)O/N=C(\N)c2ccncc2)c1	0	-56	x	11	-50	14
O=C(O)/C=C\C(=O)NNC(=O)c1cc(-c2ccccc2)n[nH]1	-1	4	-9	7	-8	7
Cc1nc2ccc(NC(=O)c3ccc(S(=O)(=O)N(C)c4ccccc4)cc3)cc2s1	-5	56*	25	10	58*	0
Cc1ccc(S(=O)(=O)Cc2ccc(C(=O)N3CCN(c4cccc(C)c4C)CC3)o2)cc1	2	28	x	94*	4	9
O=C(Nc1nccs1)c1ncc(Cl)c(Cl)c1Cl	-7	-40	x	-9	8	15
Cc1ccc(NC(=O)c2cc(C)n(-c3cccc(C)c3)c2C)cc1	5	44	20	15	37	30
COc1ccc2cc(CNCCOCCOCCNCc3ccc4cc(OC)ccc4c3)ccc2c1	x	58*	x	x	-68	88*
O=C(CSc1nnc(-c2c[nH]c3ccccc23)o1)N1c2ccccc2CCc2ccccc21	6	39	24	4	63*	22
C/C(=N\Nc1cccc2cccnc12)c1ccc(N)cc1	2	62*	16	11	50	2
CC(=O)Nc1ccc(NC2=Nc3ccccc3N3C2=Nc2c(c(C)nn2-c2ccccc2)C3c2ccccc2)cc1 (stereo not given)	6	27	16	11	96*	72*
CC(=O)Nc1cccc(NC(=O)Cc2cccs2)c1	-3	-5	x	3	8	-20
O=C(/C=C/c1ccc(O)c(O)c1)c1ccccc1O	-9	-13	14	70*	35	18
COc1cccc(CN2CCN(Cc3cc4ccccc4o3)CC2CCO)c1 (stereo not given)	1	5	x	-6	1	-1
COc1ccc([N+](=O)[O-])cc1NCc1ccco1	2	-5	27	2	-23	-5
Cc1cccc(N(Cc2cc(=O)[nH]c3ccccc23)C(=O)CCl)c1	0	24	x	6	86*	84*
CNS(=O)(=O)c1ccc(CNC[C@H]2O[C@@H](n3cc(C)c(=O)[nH]c3=O)C[C@@H]2O)cc1	x	8	x	x	2	-26
Cc1ccc(S(=O)(=O)NCCC(=O)OCC(=O)NC(=O)c2cccn2C)cc1	-1	3	13	61*	-13	-9
Cc1ccccc1C(=O)N1CCC(n2nccc2NC(=O)CCOc2ccccc2)CC1	2	-25	x	3	-9	-9
CC1=C(C(=O)Nc2ccc(CC(=O)NCc3ccc(OC(C)C)cc3)cc2)SCCO1	-5	-13	x	4	-25	56*
COc1ccc([C@H]2N[C@]3(CCCN(Cc4ccc(F)cc4)C3=O)[C@H]3C(=O)N(Cc4ccccc4)C(=O)[C@@H]23)cc1	x	-13	x	x	7	-10
COC(=O)c1ccc2c(=O)n(CCCCCC(=O)N3CCN(c4ccc(F)cc4)CC3)c(=O)[nH]c2c1	10	60*	6	0	56*	45
CC(NC1CCCC1)c1ccccc1 (stereo not given)	-1	76*	13	5	16	-4
Cn1c2ccccc2c(=O)c2cc(C#CC3=CCCCC3)ccc21	x	60*	x	x	48	43
COc1cc2[nH]c(=O)n(CCC(=O)N3CCc4ccccc4C3)c(=O)c2cc1OC	-2	-9	9	-1	-4	4
SMILES	HSP90 refold inh	TROY NFkB inh	PPC-1+TRAIL kill	Platelet DG rel	TWEAK-Fn14 inh	C8 TRAIL sens
CCN=c1scc(-c2ccccc2)n1/N=C/c1ccccn1	12	77*	50	5	92*	89*
COC(=O)COc1ccc(-c2nccc(-c3ccc(Br)cc3)n2)cc1	-2	-1	x	6	7	-8
CCOc1ccccc1NC(=O)COC(=O)/C=C/c1cccs1	x	15	x	x	-23	-3
COc1ccc(OC)c(S(=O)(=O)Nc2ccc(-c3ccc4nncn4n3)cc2)c1	x	3	x	1	4	66*
COc1cc(CNCCc2ccc(S(N)(=O)=O)cc2)ccc1OCc1ccc(Cl)cc1	-1	-9	18	1	-10	43
COC(=O)c1ccc(Oc2nc(Nc3ccccc3)nc(N(C)C)n2)cc1	-5	-2	-15	0	14	-16
CN(C(=O)CN(c1ccccc1)S(=O)(=O)c1ccc(F)cc1)C1CCS(=O)(=O)C1 (stereo not given)	0	-6	1	3	-12	-26
COc1ccc(Cc2nc(-c3ccncc3)no2)cc1	6	50*	3	8	36	5
Cc1ccccc1OCC(O)CNC1CCC(NCC(O)COc2ccccc2C)CC1 (stereo not given)	4	11	x	3	-37	93*
CC(=O)c1cccc(NC(=O)COC(=O)c2ccc(S(C)(=O)=O)c([N+](=O)[O-])c2)c1	-4	45	21	-6	64*	4
CN(C)Cc1ccc(-c2nc3cccc4c3n2CCNC4=O)cc1	x	-4	x	-3	14	-6
Cc1ccc(CNC(=O)C2CCC(=O)N2Cc2ccc(F)cc2)cc1 (stereo not given)	-1	5	x	3	-18	12
CCCCCCCCN1C(=O)[C@H](CC(=O)NCc2cccc(C(F)(F)F)c2)C[C@@]2(C(=O)OCC)CCC=C12	x	x	x	x	x	1
Cn1cc(-c2cc(C(=O)O)on2)cn1	-5	-2	1	4	0	-13
CN1CCN(CCCNC(=O)c2ccc(/C=C3/Sc4ccccc4N(Cc4cccc(Cl)c4)C3=O)cc2)CC1	-3	52*	6	10	-31	-14
Cc1onc(-c2ccccc2Cl)c1C(=O)Nc1nc2c(s1)CCCC2	-3	52*	8	1	-13	25
COc1cc(CNc2ccc3[nH]c(=O)[nH]c3c2)ccc1OCc1ccccc1Cl	-2	-17	x	19	53*	23
COc1cc(/C=C2\SC(=S)N(CCC(=O)N3CCCCC3)C2=O)cc(OC)c1OC	2	27	x	0	34	27
COc1ccc(/C=C2/C(=O)N(c3ccccc3)N=C2C)cc1	x	-8	x	0	0	-17
O=C(CN(C1CC1)S(=O)(=O)c1ccc(S(=O)(=O)NC2CCCCC2)cc1)Nc1ccccc1	-1	30	-11	x	24	-2
Cc1ccsc1C(=O)Nc1ccc(OCc2ccccc2)cc1	5	-34	x	79*	-48	12
